# GLP-1R agonist – GLP-1 receptor (human) agonism. P43220. HEK293 GLP-1R CRE-luciferase, luminescence, 4-6 h; cells express a hypersensitive GLP-1R form. Potency, µM (titrated, usually from 45.6 µM), for inactives: at the highest dose activation, hits mostly activators. hit rate 0.007% among 380,000. AID 624172; further: % of control where 0% means no effect
# Target sequence (P43220 whole entry, looked up): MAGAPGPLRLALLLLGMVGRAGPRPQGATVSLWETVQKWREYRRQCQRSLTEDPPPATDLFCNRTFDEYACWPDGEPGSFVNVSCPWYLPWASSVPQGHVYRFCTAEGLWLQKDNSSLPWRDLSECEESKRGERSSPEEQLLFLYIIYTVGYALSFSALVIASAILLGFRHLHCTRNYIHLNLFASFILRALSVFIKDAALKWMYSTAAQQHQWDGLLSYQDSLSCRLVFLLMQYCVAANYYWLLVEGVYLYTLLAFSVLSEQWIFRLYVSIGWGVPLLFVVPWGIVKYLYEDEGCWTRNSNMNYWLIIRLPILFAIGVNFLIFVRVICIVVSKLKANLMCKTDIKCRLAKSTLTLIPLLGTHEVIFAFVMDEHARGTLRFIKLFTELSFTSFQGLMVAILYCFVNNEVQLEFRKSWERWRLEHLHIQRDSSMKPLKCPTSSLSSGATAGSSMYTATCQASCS
# BRCA1 expr act – increases BRCA1 expression; MCF7-BRCA1-FFLuc reporter, luminescence, 48 h; response scale: scaled: vehicle 0%, 10 µM genistein 100%; Potency, µM (titrated, usually from 46.1 µM), for inactives: at the top dose activation, hits mostly activators; hit rate 1.1% among 380,000; AID 624202; further: nearly all actives have a fitted effect of over 80% in size
#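 Compounds are tested at multiple concentrations on MCF7 BRCA1-luciferase reporter cells seeded at 2000 per well; after 48 h, a single luminescence end-point is taken and curves fitted to the normalized data.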
# GLP-1R inv ag – GLP-1 receptor (human) inverse agonism; P43220; HEK293 GLP-1R CRE-luciferase, luminescence, 24 h; GLP-1R form is constitutively active; Potency, µM (doses to about 38.3 µM), for the others: at the top dose activity change, negative = inhibition, actives largely listed as inhibitors; hit rate 1.6% among 410,000; further: on the % scale 0 is the no-effect control and ±100 the full control effect; nearly all actives have a fitted effect of over 55% in size
#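 qHTS in 1536-well format: reporter HEK293 cells expressing constitutive GLP-1R activity in DMEM + 10% Nu serum, 24 hr with compounds at 37 deg C, luminescence read after 12 min with detection reagent.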
# Mito fusion yeast – inhibitors of mitochondrial division or activators of mitochondrial fusion. Potency, µM (doses to about 46.1 µM), for the others: top-dose growth rescue (activation), hits mostly activators. hit rate 0.23% among 320,000. AID 485298. S. cerevisiae fusion-defective mutant growth rescue, CellTiterGlo 48 h; further: % of control where 0% means no effect; nearly all actives have a fitted effect of over 45% in size
#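 Temperature-sensitive fusion-defective S. cerevisiae (e.g. fzo1-1, mgm1-5) were grown with compound in YPEG medium (3% ethanol, 3% glycerol) for 48 hours at 37C. Growth rescue was measured as viability by CellTiterGlo luminescence after 10 minutes at ambient.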
# HEK293 tox – cytotoxicity counter-screen for GLP-1 receptor inverse agonists | HEK293 cAMP-luciferase reporter cells, luminescence, 24 h | Potency, µM (doses to about 38.3 µM), inactives show at the top dose activity change, negative = inhibition, usual class: inhibitors | hit rate 0.13% among 410,000;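 further: loss of luciferase light is scored as toxicity; on the % scale 0 is the no-effect control and ±100 the full control effect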
#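 To flag toxic compounds, the library was rerun on cells for 24 hr at 37 deg C and 5% CO2. Viability-linked luminescence was captured 12 min after adding luciferase detection reagent.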
# Starred values were filed as active, the others as inactive; i = inactive; ? = inconclusive; . = not tested or not shown; [ ] = remark or other dose. This is a sample that favours compounds with a hit; in the whole collection about 2.8% have one here. The call rests on the fitted dose curve; in most records, active means well fitted curve in the direction sought with a large enough effect; inconclusive means small, poorly fitted or top-dose-only effect, or another doubt; inactive means no such curve, though single readings can be large; an effect the other way counts as inactive or inconclusive. Potency means the concentration at half of the fitted maximal effect.
SMILES,GLP-1R agonist,BRCA1 expr act,GLP-1R inv ag,Mito fusion yeast,HEK293 tox
O=C(c1ccc(Br)o1)N1CCN(CCc2ccncc2)CC1,2%,-3%,-13%,8%,5%
O=C(c1ccc2c(c1)OCO2)N1CCC2(CC1)Oc1ccc(Cl)cc1C(=O)C21CC(c2ccccc2)=NO1 (configuration not stated),1%,-32%,-12%,3%,4.5µM*
O=C(O)c1ccccc1C(=O)Nc1ccc(-c2csc(-c3ccccc3)n2)cc1,22%,7.1µM*,49%,3%,9%
COc1ccc(C(=O)NCCn2ccc3ccccc32)c(OC)c1,15%,7.9µM*,0%,8%,8%
COc1ccc(C(=O)c2ccc(Cl)cc2)c2ccccc12,0%,-56%,10µM*,10%,-10%
N#Cc1c(-c2cccs2)nc(SCc2ccc(Cl)cc2)[nH]c1=O,-1%,-8%,?,-5%,22%
CCOC(=O)c1cnn(-c2ccccc2)c1NC(=O)CCl,3%,-6%,-12%,3%,8%
c1ccc(-c2csc(N3CCCCCC3)n2)cc1,0%,?,?,-3%,16%
CCN(CC)C(=O)c1cccc(-c2csc(C(O)(c3ccccc3)C(F)(F)F)n2)c1 (configuration not stated),-5%,-51%,?,.,-26%
CCOc1cc(CNn2nnnc2N)ccc1OCC(=O)NC(C)(C)C,0%,-6%,0%,-1%,-18%
COc1ccc(NS(=O)(=O)c2cc([N+](=O)[O-])ccc2N/N=C\c2c(C)[nH]c3ccccc23)cc1,-8%,-31%,-13%,6%,-1%
O=c1[nH][nH]c(=O)c2c(NS(=O)(=O)c3ccccc3)cccc12,11%,13µM*,59%[7.66 µM],6%,-1%[7.66 µM]
Cc1ccccc1Oc1ccc2c(c1)[C@@H]1C[C@H](N(C)C(=O)Nc3cc(Cl)cc(Cl)c3)[C@H]([C@H](C)O)C(=O)N1CC2,-1%,-31%,?,.,-11%
CCc1ccc2oc(-c3ccc(OC)cc3)cc(=Nc3c(C)n(C)n(-c4ccccc4)c3=O)c2c1,-4%,-38%,10µM*,3%,-11%
O=C(Nc1ccc(C(=O)N2CCN(c3ccc(Cl)cc3)CC2)cc1)c1nsc2ccccc12,.,.,6.3µM*,.,-4%
O=c1c2ccccc2ncn1-c1ccc([N+](=O)[O-])cc1[N+](=O)[O-],0%,-67%,5.6µM*,-23%,-24%
CCOC(=O)[C@H]1[C@H]2COc3ccc(Br)cc3[C@@H]2N2C(=O)c3cc(Br)ccc3NC(=O)[C@@]12C,-2%,-67%,2.8µM*,?,-49%
COc1ccc2nc(N3CCC(O)CC3)c(C#N)cc2c1,6%,59%,17%,3%,i
Cc1cc(C)c2nc(C)cc(Nc3ccc(C(=O)N(C)C)cc3)c2c1,10%,13%,?,3%,-25%
O=C(Nc1ccc(Cl)cc1)OCc1cncs1,15%,11µM*,-3%,0%,-5%
CCCCCCCCN1C(=O)[C@H](CC(=O)NCc2cccc(C(F)(F)F)c2)C[C@@]2(C(=O)OC)CCCCC=C12,3%,-10%,10µM*,.,?
O=C(N/C(=C\c1ccc(Cl)cc1)C(=O)N1CCCCC1)c1ccco1,10%,-32%,10µM*,21%,-4%
CNC(=O)c1[nH]nc2c1CCc1cc(OC)ccc1-2,17%,?,137%,-1%,11%
Cc1ccc([C@@H]2CC=C(C(=O)O)[C@H](c3ccc(C(C)(C)C)cc3)N2S(=O)(=O)c2ccc(C)cc2)cc1,-4%,8%,?,.,-17%
CCCN(CCC)c1nc2ccccc2nc1C(C#N)C(=O)OC(C)COC (configuration not stated),17%,-34%,10µM*,0%,4%
SMILES,GLP-1R agonist,BRCA1 expr act,GLP-1R inv ag,Mito fusion yeast,HEK293 tox
Cc1nnc(NC(=O)c2ccc3c(c2)OCO3)s1,-1%,5.6µM*,4%,7%,11%
CC(NC(=O)c1ccco1)C1COc2ccccc2O1 (configuration not stated),-22%,8%,-15%,2%,15%
O=C(CSCc1ccc(F)cc1)Nc1ccccc1C(=O)N1CCOCC1,-3%,2%,-2%,-2%,6%
CC1CCN(C(=S)c2cn(Cc3ccc(F)cc3)c3ccccc23)CC1,-1%,-27%,7.1µM*,-4%,-17%
O=C(NNc1ccccc1)C(=O)NNS(=O)(=O)c1ccc([N+](=O)[O-])cc1,0%,1%,3.2µM*,-4%,?
N#C/C(C(=O)Oc1ccccc1)=C1\C=CC=CN1,-6%,3.2µM*,9%,-6%,-4%
